# According to PubChem BioAssay (NCATS):
# Values joined by “and” are separate entries in the source; they are usually repeats but may differ in a detail not shown here. Equal entries are not always repeated. Results filed as inconclusive are left out. Where a call stands in place of a potency, no number is given. Active and inactive are the calls of the source. Unless noted, calls come from the whole dose curve; as a rule, active = well fitted curve in the direction sought with a large enough effect; inconclusive = small, poorly fitted or top-dose-only effect, or another doubt; inactive = no such curve, though single readings can be large; an effect the other way counts as inactive or inconclusive.
# What was measured:
# [1] = biological target: Guanine nucleotide-binding protein G(i) subunit alpha-1 (Homo sapiens) (UniProt P63096); experiment: qHTS Assay for Inhibitors of RGS12 GoLoco Motif Activity (Green Fluorophore) (AID 879); note: potency is the fitted concentration of half-maximal effect
# Summary of the method: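 Fluorescence polarization assay: 50 nM Gαi1 with 10 nM FITC-labeled RGS12 GoLoco peptide in 10 mM Tris pH 7.5, 150 mM NaCl, 0.1 mM GDP, 0.05% NP40, 10 min at room temperature with compound.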
# [2] = biological target: Cytochrome P450 3A4 (Homo sapiens) (UniProt P08684); experiment: qHTS Assay for Activators of Cytochrome P450 3A4 (AID 885); note: nearly all actives have a fitted effect of over 65% in size
# Summary of the method: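 Quantitative HTS format: compounds preincubated with 20nM human CYP3A4 and Luciferin-PPXE substrate at KM, reaction started by NADPH regeneration, stopped after 60 min, luciferase luminescence read 20 min later.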
# [3] = biological target: Cytochrome P450 3A4 (Homo sapiens) (UniProt P08684); experiment: qHTS Assay for Inhibitors and Substrates of Cytochrome P450 3A4 (AID 884); note: nearly all actives have a fitted effect of over 50% in size; note: potency is the fitted concentration of half-maximal effect
# Summary of the method: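 20 nM human CYP3A4 with 25 uM Luciferin-PPXE (at KM) in 200 mM KPO4, preincubated 10 min with compound; NADPH regeneration started a 60 min RT reaction. Luciferin detected by luminescence, normalized to 57 uM ketoconazole as full inhibition.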
# [4] = qHTS Assay for Identification of Small Molecule Antagonists for NFkB Signaling Pathway (AID 895; active = well fitted inhibition curve with a large enough effect in the signal ratio, with a control signal flat, not every such curve was filed as active; the % refers to the signal ratio)
# Summary of the method: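 Beta-lactamase reporter read-out (460 and 530 nm emission ratio, 405 nm excitation, 2 hrs substrate loading RT) after 5 hr stimulation with 10 pM TNF alpha in compound-treated NFkB-bla ME-180 cells in low-serum medium.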
# [5] = biological target: Cytochrome P450 2C9 (Homo sapiens) (UniProt P11712); experiment: qHTS Assay for Inhibitors and Substrates of Cytochrome P450 2C9 (AID 883); note: nearly all actives have a fitted effect of over 60% in size; note: potency is the fitted concentration of half-maximal effect
# Summary of the method: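 Inhibition of CYP2C9 is scored as loss of luminescence, with 57uM sulphaphenazole defining 100% inhibition. Substrate Luciferin-H is used at 100uM, equal to its KM; enzyme at 10nM in 25mM KPO4, 60 min at 37C with NADPH regeneration.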
# [6] = biological target: Cytochrome P450 2D6 (Homo sapiens) (UniProt P10635); experiment: qHTS Assay for Inhibitors and Substrates of Cytochrome P450 2D6 (AID 891); note: potency is the fitted concentration of half-maximal effect; nearly all actives have a fitted effect of over 60% in size
# Summary of the method: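 Human CYP2D6 (5 nM) with 30 uM Luciferin-ME EGE (at Km) in 100 mM KPO4, compound preincubated 10 min, then NADPH regeneration system for 60 min at room temperature. Luciferin read by luminescence; normalized to 1.43 uM quinidine.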
# Cytochrome P450 2D6 (Homo sapiens), sequence (P10635 whole entry, looked up): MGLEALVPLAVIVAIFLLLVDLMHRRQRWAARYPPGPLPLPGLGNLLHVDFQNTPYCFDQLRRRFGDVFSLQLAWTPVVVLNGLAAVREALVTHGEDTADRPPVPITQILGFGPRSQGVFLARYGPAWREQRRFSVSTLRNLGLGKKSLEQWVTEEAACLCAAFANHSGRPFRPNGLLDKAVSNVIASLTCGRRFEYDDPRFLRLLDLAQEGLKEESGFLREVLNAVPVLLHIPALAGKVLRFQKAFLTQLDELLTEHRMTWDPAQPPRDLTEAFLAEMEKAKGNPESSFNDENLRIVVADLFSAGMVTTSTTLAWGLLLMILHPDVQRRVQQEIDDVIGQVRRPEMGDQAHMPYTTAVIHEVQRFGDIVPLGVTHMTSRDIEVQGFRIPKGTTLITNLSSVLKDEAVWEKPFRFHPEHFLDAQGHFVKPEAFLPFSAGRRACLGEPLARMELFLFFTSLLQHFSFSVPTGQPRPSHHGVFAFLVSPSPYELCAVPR
# Cytochrome P450 2C9 (Homo sapiens), sequence (P11712 whole entry, looked up): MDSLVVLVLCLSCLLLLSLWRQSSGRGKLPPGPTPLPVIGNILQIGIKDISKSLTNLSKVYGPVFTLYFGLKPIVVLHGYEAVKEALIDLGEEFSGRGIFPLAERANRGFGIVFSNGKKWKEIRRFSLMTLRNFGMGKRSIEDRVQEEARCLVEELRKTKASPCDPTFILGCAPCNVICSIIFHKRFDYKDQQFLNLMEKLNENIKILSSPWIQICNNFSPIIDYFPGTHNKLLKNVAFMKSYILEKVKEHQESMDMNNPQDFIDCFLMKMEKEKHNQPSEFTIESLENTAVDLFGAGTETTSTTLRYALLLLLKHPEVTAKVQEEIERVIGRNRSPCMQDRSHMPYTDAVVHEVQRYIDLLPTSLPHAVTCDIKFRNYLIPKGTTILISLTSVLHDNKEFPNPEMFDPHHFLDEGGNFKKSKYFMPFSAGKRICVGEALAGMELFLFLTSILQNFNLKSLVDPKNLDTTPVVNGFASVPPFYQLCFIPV
# Guanine nucleotide-binding protein G(i) subunit alpha-1 (Homo sapiens), sequence (P63096 whole entry, looked up): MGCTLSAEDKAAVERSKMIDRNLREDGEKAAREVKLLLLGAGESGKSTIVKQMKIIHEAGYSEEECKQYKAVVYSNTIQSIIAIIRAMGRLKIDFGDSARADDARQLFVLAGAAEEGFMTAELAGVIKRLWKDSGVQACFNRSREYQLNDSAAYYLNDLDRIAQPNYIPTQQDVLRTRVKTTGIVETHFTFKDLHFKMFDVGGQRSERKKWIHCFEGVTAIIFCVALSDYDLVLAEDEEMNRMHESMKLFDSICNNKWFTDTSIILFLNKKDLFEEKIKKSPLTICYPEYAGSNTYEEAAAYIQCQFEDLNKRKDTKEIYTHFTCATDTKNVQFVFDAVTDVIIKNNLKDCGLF
# Cytochrome P450 3A4 (Homo sapiens), sequence (P08684 whole entry, looked up): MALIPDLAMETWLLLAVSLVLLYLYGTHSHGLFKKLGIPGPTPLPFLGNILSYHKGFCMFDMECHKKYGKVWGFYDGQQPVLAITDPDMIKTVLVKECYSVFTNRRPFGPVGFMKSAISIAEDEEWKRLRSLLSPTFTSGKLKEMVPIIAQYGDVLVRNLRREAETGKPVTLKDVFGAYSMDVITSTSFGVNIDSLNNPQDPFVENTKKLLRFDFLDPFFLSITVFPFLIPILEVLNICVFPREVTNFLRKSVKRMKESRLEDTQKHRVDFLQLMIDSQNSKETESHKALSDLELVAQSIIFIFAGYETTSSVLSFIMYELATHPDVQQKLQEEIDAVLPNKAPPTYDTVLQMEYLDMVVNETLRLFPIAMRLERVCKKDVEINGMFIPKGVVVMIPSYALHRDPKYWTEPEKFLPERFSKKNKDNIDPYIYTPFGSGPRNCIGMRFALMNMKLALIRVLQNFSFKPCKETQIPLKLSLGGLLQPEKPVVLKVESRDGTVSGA
structure (smiles),measurement,setting,value
CN1CCc2cccc(Cl)c2CC1,Potency,[1],inactive
O=[N+]([O-])c1ccc2nc(N3CCNCC3)ccc2c1,Potency,[1],inactive
same,outcome,[2],inactive
COc1ccc2[nH]cc(CCN)c2c1,Potency,[1],inactive
same,Potency,[3],inactive
CN1CCC(c2c[nH]c3ccc(O)cc23)CC1,Potency,[1],inactive
same,outcome,[2],inactive
COc1ccc2c(c1)/C(=C/c1cnc[nH]1)C(=O)N2,Potency,[1],inactive
same,Potency,[3],0.794 µM (active)
same,outcome,[2],inactive
c1ccc2c(N3CCNCC3)cccc2c1,Potency,[1],inactive
NNC(=O)c1ccc(O)cc1,Potency,[1],inactive
same,Potency,[3],5.01 µM (active)
same,outcome,[2],inactive
same,Potency,[4],inactive
O=c1c2ccccc2[se]n1-c1ccccc1,Potency,[1],12.6 µM (active)
same,Potency,[5],1 µM (active) and 79.4 nM (active)
same,Potency,[3],3.98 µM (active) and 25.1 µM (active)
same,outcome,[2],inactive
same,Potency,[6],10 µM (active) and 1 µM (active)
Nc1ccc(CCN2CCN(c3cccc(C(F)(F)F)c3)CC2)cc1,Potency,[1],inactive
same,Potency,[3],7.94 µM (active)
same,outcome,[2],inactive
CCCN(CCC)CCc1c[nH]c2ccc(C(N)=O)cc12,Potency,[1],inactive
same,Potency,[5],inactive
same,Potency,[4],inactive
CC(C)(C)c1cc(C=C(C#N)C#N)cc(C(C)(C)C)c1O,Potency,[1],inactive
same,Potency,[5],31.6 nM (active)
same,Potency,[3],3.16 µM (active)
same,outcome,[2],inactive
Cc1c2ccncc2c(C)c2c1[nH]c1ccccc12,Potency,[1],inactive
same,Potency,[3],158 nM (active) and 398 nM (active)
same,outcome,[2],inactive
same,Potency,[6],31.6 µM (active) and 6.31 µM (active)
C[N+](C)(C)CC#CCOC(=O)Nc1cccc(Cl)c1,Potency,[1],inactive
CCCn1c(C)c(C(=O)c2ccc3ccccc3c2)c2ccccc21,Potency,[1],inactive
same,Potency,[3],inactive
